Bioassay records: PubChem BioAssay, several laboratories
An excerpt weighted towards active compounds, which were near 27% of everything screened.
CYP2C19 inh = blockers of cytochrome P450 2C19 activity – biochemical, luminescence, ADME assay, primary screen. P33261. CYP2C19 Supersomes, luciferin-H EGE luminescence, 30 min. inhibition, % at 5 µM. actives 21% (n = 96,000);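 active means CYP2C19 inhibition above a set limit at 5 µM in the primary screen, cut at about 50% in these data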;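 further: plate controls were negative control wells for no effect and 2.5 mM tranylcypromine positive control for full effect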
sEH inhibitor = soluble epoxide hydrolase inhibitors, primary screen, biochemical, human sEH | actives 0.34% (n = 91,000) | AID 707, 2007 | recombinant human sEH enzymatic activity assay | inhibition, % at 2 µM; in the data active means inhibition above about 80%
Target sequence (P34913 whole entry, looked up): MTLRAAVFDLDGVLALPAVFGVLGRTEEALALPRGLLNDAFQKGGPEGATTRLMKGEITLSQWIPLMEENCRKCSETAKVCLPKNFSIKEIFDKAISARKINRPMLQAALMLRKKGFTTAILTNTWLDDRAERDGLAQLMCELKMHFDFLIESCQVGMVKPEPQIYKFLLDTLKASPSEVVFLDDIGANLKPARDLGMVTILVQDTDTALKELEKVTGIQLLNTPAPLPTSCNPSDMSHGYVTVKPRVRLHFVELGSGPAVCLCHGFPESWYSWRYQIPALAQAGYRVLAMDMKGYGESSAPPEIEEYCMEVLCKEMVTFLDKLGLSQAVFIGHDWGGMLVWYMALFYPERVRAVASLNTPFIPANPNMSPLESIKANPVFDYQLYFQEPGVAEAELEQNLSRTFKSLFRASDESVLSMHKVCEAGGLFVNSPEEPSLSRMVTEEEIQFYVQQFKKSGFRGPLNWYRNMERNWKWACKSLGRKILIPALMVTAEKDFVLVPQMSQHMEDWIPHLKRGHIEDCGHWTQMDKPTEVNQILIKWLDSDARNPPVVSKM
CYP2C19 act = human CYP2C19 activators, primary screen, biochemical, luminescence; recombinant CYP2C19, luciferin-H EGE luminescence; hits give high values; 0 = fully inhibited enzyme, 1 = untreated enzyme; activation factor at 5 µM; 96,000 tested, under 10 active; AID 1025, 2008; Cytochrome P450 2C19 (Homo sapiens), P33261;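 active means activation factor of at least 2 at 5 µM in the primary screen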;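 further: 0 = wells with 2.5 mM tranylcypromine and 1 = vehicle-only wells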
sEH act = soluble epoxide hydrolase activators, primary screen, biochemical, human sEH | purified human sEH enzymatic activity, activator screen | Bifunctional epoxide hydrolase 2 (Homo sapiens), P34913 | AID 717, 2007 | activation, % at 2 µM | actives 0.04% (n = 91,000); in the data active means activation above about 37%
CYP2C9 inhib = blockers of cytochrome P450 2C9 activity – biochemical, luminescence, ADME assay, primary screen | inhibition, % at 5 µM | CYP2C9 Supersomes, luciferin-H conversion | actives 20% (n = 96,000);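 active means blocking of liver enzyme CYP2C9 beyond about 50% at 5 µM, limit read from the data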
CYP2C9 activ = human CYP2C9 activators, primary screen, biochemical, luminescence. Cytochrome P450 2C9 (Homo sapiens), P11712. recombinant CYP2C9, luciferin-H conversion; hits give high values; factor 1 = untreated enzyme, 0 = blocked. activation factor at 5 µM. actives 1.4% (n = 96,000);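 active means activation factor of 2 or more for CYP2C9 at a 5 µM dose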;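 further: 0 = sulfaphenazole-blocked wells and 1 = vehicle-only wells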
Active calls of the source: *; x = not tested or not shown.

SMILES | CYP2C19 inh | sEH inhibitor | CYP2C19 act | sEH act | CYP2C9 inhib | CYP2C9 activ
Cc1cccc(NC(=O)CN2C(=O)NC(C)(c3ccc4c(c3)OCO4)C2=O)c1 (centres undefined) | 27 | -27 | 0.7 | 26 | 67* | 0.3
COc1ccc(OCc2nnc3n2N=C(c2ccc(C)cc2)CS3)cc1 | 30 | x | 0.7 | x | 32 | 0.7
COc1ccc(C2CC(c3ccc(Cl)cc3Cl)n3nc(N)nc3N2)cc1 (centres undefined) | x | -2 | x | 2 | x | x
CCOC(=O)CSc1nc2c(sc(=S)n2Cc2ccco2)c(=O)n1-c1ccccc1 | 60* | x | 0.4 | x | 69* | 0.3
CCOC(=O)C1=C(C)N(C)C(C)=C(C(=O)OCC)C1c1cccnc1 | 87* | 7 | 0.1 | -5 | 84* | 0.2
CC(C)CCN(C(=O)Nc1ccccc1)C(C)c1cccs1 (centres undefined) | 17 | 14 | 0.8 | -13 | 74* | 0.3
O=C(NC1CCCCC1)Sc1ccc(Cl)cc1 | 20 | 71 | 0.8 | -72 | 42 | 0.6
Cc1ccc(C)c(NC(=O)CC(NCCCN2CCOCC2)C(=O)O)c1 (centres undefined) | x | -4 | x | 1 | x | x
Cc1ccc(-n2nnnc2SC(C)C(=O)Nc2ccc(Cl)cn2)cc1 (centres undefined) | 30 | x | 0.7 | x | 43 | 0.6
COc1ccccc1NC(=O)C(C)N1CCN(C/C=C/c2ccccc2)CC1 (centres undefined) | 60* | -12 | 0.4 | 10 | 37 | 0.6
CC(C)CC(c1nnnn1Cc1ccccc1)N1CCC(C(N)=O)CC1 (centres undefined) | x | -6 | x | 6 | x | x
CCCn1c(SCc2ccc(Cl)cc2)nc2c1c(=O)[nH]c(=O)n2C | 67* | x | 0.3 | x | 47 | 0.5
CCCCC1CC1C(=O)Nc1ccc(OC)c(OC)c1 (centres undefined) | 92* | x | 0.1 | x | 59* | 0.4
Cc1ccc(-n2nnc3c(SCC(=O)N4CCN(c5ccccc5)CC4)ncnc32)cc1 | x | 1 | x | -5 | x | x
COc1ccc(C(=O)NCC(c2cccnc2)N2CCN(c3ccc(F)cc3)CC2)cc1OC (centres undefined) | x | -11 | x | 10 | x | x
CN(CCOC(=O)c1cccc(Br)c1)C(C)(C)C | 25 | -15 | 0.8 | 16 | 60* | 0.4
CC(CC(=O)O)CC(=O)Nc1ccc(S(N)(=O)=O)cc1 (centres undefined) | -16 | x | 1.2 | x | -14 | 1.1
COC(=O)c1ccc(NC(=O)CSc2nnc(-c3ccccc3)n2C)cc1 | x | -7 | x | 10 | x | x
Cc1sc(Nc2ccc([N+](=O)[O-])cc2)nc1-c1c(C)n(C)n(-c2ccccc2)c1=O | 39 | -3 | 0.6 | 6 | 22 | 0.8
CCOc1ccc(CC(=O)NNC(=S)Nc2ccccc2)cc1Br | 53* | -5 | 0.5 | 4 | 72* | 0.3
O=C(Cn1c(=O)oc2cc(S(=O)(=O)N3CCCC3)ccc21)N1CCc2ccccc2C1 | 3 | 8 | 1 | -9 | 64* | 0.4
COC(=O)c1ccc(C)c(NC(=O)Cc2coc3cc(OC)ccc23)c1 | 95* | 12 | 0 | -10 | 98* | 0
COc1ccc(C(=O)CSc2nnc(C3CC3)n2N)cc1 | 38 | 5 | 0.6 | -5 | 31 | 0.7
CC1(C)CC(=O)C2=C(C1)NCN(Cc1ccc3c(c1)OCO3)C2 | 15 | 2 | 0.9 | -2 | 85* | 0.1
Cc1ccc2oc(=O)c3cnn(CC(=O)NCCCOC(C)C)c3c2c1 | -2 | -14 | 1 | 13 | -11 | 1.1
SMILES | CYP2C19 inh | sEH inhibitor | CYP2C19 act | sEH act | CYP2C9 inhib | CYP2C9 activ
NC(=O)NC(=O)COC(=O)c1ccccc1Oc1ccccc1 | 15 | x | 0.9 | x | 0 | 1
c1ccc(-c2nc(CSc3n[nH]c(-c4cccs4)n3)cs2)cc1 | 60* | x | 0.4 | x | 33 | 0.7
COc1cccc(NC(=O)COc2ccccc2C(N)=O)c1 | 38 | 0 | 0.6 | 3 | 20 | 0.8
O=C(NCc1cccs1)c1cc(S(=O)(=O)N2CCCCC2)ccc1Cl | x | 40 | x | -38 | x | x
Cc1ccc(-c2noc(CN3C(C)CCCC3C)n2)cc1 (centres undefined) | 51* | -12 | 0.5 | 11 | 36 | 0.6
CCCCC(=O)Nc1ccc(C(=O)OC2CCCCC2)cc1 | 74* | 23 | 0.3 | -20 | 91* | 0.1
O=S(=O)(c1ccccc1)c1ccc(NCc2ccco2)cc1 | 67* | x | 0.3 | x | -61 | 1.6
COC(=O)c1ccc(NC(=O)CN2CCN(c3ccc(Cl)cc3)CC2)cc1 | 4 | x | 1 | x | 4 | 1
CCOC(=O)C1=C(N)Oc2cc(C)[nH]c(=O)c2C1c1ccncc1 (centres undefined) | 75* | -2 | 0.3 | 2 | 74* | 0.3
COCCCNc1c2c3c(cccc3[nH]c1=O)C(=O)c1ccccc1-2 | 40 | -18 | 0.6 | 17 | 61* | 0.4
COC(=O)c1ccc(Cn2c(CN3CCOCC3)nc3ccccc3c2=O)o1 | 6 | -1 | 0.9 | 2 | 3 | 1
O=c1n(Cc2ccccc2F)c2ccccc2n1Cc1ccccc1F | x | 7 | x | -4 | x | x
O=C(c1ccccc1)c1nc2ccccc2n(CCCn2c(=O)c(C(=O)c3ccccc3)nc3ccccc32)c1=O | 74* | -15 | 0.3 | 15 | 97* | 0
Cc1nc(-c2ccccc2)sc1-c1nc(-c2cccnc2)ncc1S(=O)(=O)c1ccccc1 | 45 | x | 0.5 | x | 77* | 0.2
CN=C(Nc1cc(C)nn1-c1ccccc1)c1ccccc1 | 81* | -1 | 0.2 | 2 | 30 | 0.7
O=C(c1cccc(Cl)c1)N1CCN(Cc2ccccc2F)CC1 | 97* | 8 | 0 | -6 | 79* | 0.2
CCCc1nc2ccccc2c(=O)n1/N=C/c1c(C)[nH]n(-c2ccc(C)cc2)c1=O | 12 | x | 0.9 | x | 67* | 0.3
CCn1c(CSc2nc3ccccc3s2)n[nH]c1=S | 73* | 9 | 0.3 | -7 | 39 | 0.6
CCOc1ccccc1NC(=O)CSc1nnc(CNC(=O)c2ccco2)o1 | 18 | 6 | 0.8 | -4 | 24 | 0.8
C(=N\c1ncnc2sccc12)/NOCc1ccccc1 | 84* | 54 | 0.2 | -53 | 56* | 0.4
Cc1cc(S(=O)(=O)NC(C)C)ccc1OCC(=O)N1CCOCC1 | 12 | -3 | 0.9 | 6 | 29 | 0.7
CC(=O)c1cc(C)ccc1OC(=O)c1cccc2nc(C)oc12 | 57* | -1 | 0.4 | 4 | 61* | 0.4
Cc1csc(C(C#N)C(=O)c2ccc(S(=O)(=O)N3CCCC3)cc2)n1 (centres undefined) | 22 | -14 | 0.8 | 14 | 72* | 0.3
CSCCC(/C(O)=C(\C#N)c1nc2ccccc2[nH]1)N1C(=O)c2ccccc2C1=O (centres undefined) | 99* | -3 | 0 | 4 | 95* | 0
COc1ccc(OCCSc2nnc3sc4ccccc4n23)cc1 | 47 | 2 | 0.5 | -3 | 0 | 1
CCN(CC)C(=O)CN1CCN(c2ncccn2)CC1 | -1 | 4 | 1 | -6 | -4 | 1
O=C(O)/C=C\C(=O)Nc1ccccc1C#Cc1ccc(Br)cc1 | -3 | 6 | 1 | -5 | 87* | 0.1
